# According to PubChem BioAssay (EPA / NIEHS):
# Records with an inconclusive call do not appear. The source made the active and inactive calls. How the source made its calls: active means hit-call score of the fitted dose curve at least 0.9, where 1 is the maximum; inconclusive means response in the unintended direction; inactive means score below 0.9.
# Tests used:
# [1] = biological target: Luciferin 4-monooxygenase (Photinus pyralis) (UniProt P08659); test: CCTE_Simmons_QuantiLum_inhib_2: CCTE's Firefly Luciferase Inhibition Assay, Simmons Lab (AID 2283767);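 on AC50: potency for inhibitors that lower luciferase luminescence relative to DMSO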
# Method in brief: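 First, 5 ng purified luciferase in phosphate buffer with BSA is dispensed per well. Next, test chemicals (5 nM to 87.5 uM final, 0.5% DMSO) are added and incubated 30 min at 37C in darkness. Finally, luciferin reagent is injected and luminescence read kinetically.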
# [2] = ArunA_Migration_hNC: ArunA Biomedical's Oris Neural Crest (hNC) Cell Migration Assay (AID 2283755)
# Method in brief: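 Calcein-AM fluorescence (ex494 nm/em 517 nm) in the stopper-defined detection zone quantifies migration of hNC cells after 72 h chemical exposure; 60,000 cells/well plated on Matrigel with LIF and bFGF, 16 h pre-incubation. DMSO baseline.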
# [3] = ArunA_NOG_NucleusCount: ArunA Biomedical's Neurite Outgrowth (NOG) Assay for Nucleus Count (AID 2283756)
# Method in brief: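 Viable neuron count, from Hoechst nuclei passing size and intensity gates, imaged at 20x on differentiated H9-derived human neurons. Exposure lasted 48 h from seeding; activity was scored relative to DMSO.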
# [4] = system: zebrafish Androgen Receptor (AR), gene 100005148; test: ATG_zfAR_XSP1: Attagene TRANS-FACTORIAL Multi-Species (XSP1) HepG2 Assay for zebrafish Androgen Receptor (AR) (AID 2283771)
# Method in brief: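 Gain-of-signal versus DMSO was measured as reporter transcripts quantified by RT-PCR, fluorescent labelling and capillary electrophoresis after 24 h chemical exposure. The cells were HepG2 expressing a chimeric zebrafish AR-GAL4, co-stimulated with 3 nM 6-alpha-fluorotestosterone.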
# [5] = system: zebrafish Estrogen Receptor (ESR2B), gene 317733; test: ATG_zfER2b_XSP1: Attagene TRANS-FACTORIAL Multi-Species (XSP1) HepG2 Assay for zebrafish Estrogen Receptor (ESR2B) (AID 2283773)
# Method in brief: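 Multiplexed TRANS format in transfected HepG2 liver cells, chimeric NR-Gal4 from zebrafish ESR2B. 24 h dosing; medium contains 3 nM 6-alpha-fluorotestosterone. mRNA induction by RT-PCR/CE, positive direction vs DMSO.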
# [6] = ArunA_NOG_NeuriteLength: ArunA Biomedical's Neurite Outgrowth (NOG) Assay for Neurite Length (AID 2283757)
# Method in brief: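 Total neurite length per neuron, from traced βIII-tubulin-labelled processes longer than 10 um on viable Hoechst-gated cells, was scored as decrease from DMSO. Cells were hESC (H9)-derived neurons given 48 h chemical exposure immediately after seeding.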
# [7] = ArunA_NOG_NeuritesPerNeuron: ArunA Biomedical's Neurite Outgrowth (NOG) Assay for Neurites Per Neuron (AID 2283758)
# Method in brief: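 Differentiated human H9-derived neurons exposed to chemicals for 48 h from seeding, then stained with Hoechst and βIII-tubulin/DyLight 488. Automated imaging counted neurites (processes >10 um) per valid neuron; loss of signal versus DMSO scored.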
# [8] = ArunA_NOG_BranchPointsPerNeurite: ArunA Biomedical's Neurite Outgrowth (NOG) Assay for Branch Points Per Neurite (AID 2283759)
# Method in brief: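 Automated image analysis traced neurites (processes >10 um) from valid cell bodies after Hoechst and βIII-tubulin staining. hNN cells from H9 embryonic stem cells, 48 h exposure. Fitted bidirectionally against DMSO.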
# [9] = ArunA_Migration_hNP: ArunA Biomedical's Oris Neuroprogenitor (hNP) Cell Migration Assay (AID 2283754)
# Method in brief: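 Readout is calcein-AM fluorescence (ex494/em517) of cells migrating into the detection zone, relative to DMSO. hNP1 cells (H9-derived) grown on Matrigel behind stoppers 16 h, then stoppers pulled and chemical applied 72 h; cytochalasin D as control.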
# [10] = biological target: zebrafish Estrogen Receptor (ESR1), esr1 (gene 259252) (UniProt P57717); test: ATG_zfER1_XSP1: Attagene TRANS-FACTORIAL Multi-Species (XSP1) HepG2 Assay for zebrafish Estrogen Receptor (ESR1) (AID 2283772)
# Method in brief: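 HepG2 cells transiently transfected with a GAL4-UAS reporter and chimeric zebrafish ER-Gal4, dosed 24 h with 3 nM 6-alpha-fluorotestosterone present. Reporter mRNA measured by RT-PCR and capillary electrophoresis; gain of signal versus DMSO.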
# Luciferin 4-monooxygenase (Photinus pyralis), sequence (P08659 whole entry, looked up): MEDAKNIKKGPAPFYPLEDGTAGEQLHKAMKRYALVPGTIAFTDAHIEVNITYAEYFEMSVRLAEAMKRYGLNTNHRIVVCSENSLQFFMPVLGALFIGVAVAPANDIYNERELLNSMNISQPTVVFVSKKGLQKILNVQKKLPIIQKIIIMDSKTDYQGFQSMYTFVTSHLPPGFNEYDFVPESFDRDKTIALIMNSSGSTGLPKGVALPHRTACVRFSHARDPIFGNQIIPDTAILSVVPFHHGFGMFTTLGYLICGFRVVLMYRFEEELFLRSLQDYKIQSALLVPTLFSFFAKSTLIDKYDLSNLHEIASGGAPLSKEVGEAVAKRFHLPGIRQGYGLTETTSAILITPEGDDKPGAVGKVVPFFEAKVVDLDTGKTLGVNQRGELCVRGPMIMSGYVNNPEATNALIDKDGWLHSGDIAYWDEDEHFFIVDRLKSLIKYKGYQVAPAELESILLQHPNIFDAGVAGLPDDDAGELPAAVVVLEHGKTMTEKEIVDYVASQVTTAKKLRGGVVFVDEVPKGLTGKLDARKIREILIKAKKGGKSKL
# zebrafish Estrogen Receptor (ESR1), esr1 (gene 259252), sequence (P57717 whole entry, looked up, the tested form may be a part): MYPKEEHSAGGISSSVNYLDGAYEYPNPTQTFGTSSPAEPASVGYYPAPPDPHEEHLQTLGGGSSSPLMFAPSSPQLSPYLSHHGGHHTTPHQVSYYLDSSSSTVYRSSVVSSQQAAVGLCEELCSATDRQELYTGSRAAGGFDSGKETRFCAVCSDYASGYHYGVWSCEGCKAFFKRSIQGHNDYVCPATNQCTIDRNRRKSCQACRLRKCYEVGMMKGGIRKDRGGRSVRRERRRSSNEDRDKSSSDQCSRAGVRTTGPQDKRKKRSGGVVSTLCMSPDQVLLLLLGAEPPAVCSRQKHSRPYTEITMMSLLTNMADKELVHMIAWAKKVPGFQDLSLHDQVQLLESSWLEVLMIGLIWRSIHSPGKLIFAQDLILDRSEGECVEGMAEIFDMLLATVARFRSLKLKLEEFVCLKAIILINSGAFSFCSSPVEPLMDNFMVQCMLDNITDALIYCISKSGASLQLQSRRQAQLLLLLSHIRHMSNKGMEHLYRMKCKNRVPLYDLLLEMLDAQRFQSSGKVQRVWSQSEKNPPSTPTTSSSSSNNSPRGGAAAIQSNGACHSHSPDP
smiles,measurement,setting,value
NC(=O)N(O)[C@@H]1COc2cc(OCc3ccccc3)ccc21,AC50,[1],2.1 µM (active)
CCCCCCCCCC,outcome,[2],inactive
same,outcome,[3],inactive
Cc1ccc(S(=O)(=O)NC(=O)NN2CCCCCC2)cc1,outcome,[1],inactive
C[C@@H](Oc1ccc(CNC(=O)c2cccnc2Oc2ccc3c(c2)OCO3)c(F)c1)C(=O)O,outcome,[1],inactive
CC(C)C(=O)Nc1ccc([N+](=O)[O-])c(C(F)(F)F)c1,outcome,[4],inactive
same,outcome,[5],inactive
c1ccc2cc3ccccc3cc2c1,outcome,[1],inactive
OCCNCCO,outcome,[2],inactive
same,AC50,[3],21.3 µM (active)
same,AC50,[6],24.8 µM (active)
same,AC50,[7],20.2 µM (active)
same,AC50,[8],15.4 µM (active)
Cc1cccc(O)c1C,outcome,[1],inactive
CCCCCCCCCCCCCCCCOS(=O)(=O)O,outcome,[1],inactive
O=S1(=O)CCCO1,outcome,[1],inactive
CCN(CC)C(=S)SSC(=S)N(CC)CC,AC50,[9],0.405 µM (active)
same,AC50,[2],8.55 µM (active)
same,AC50,[3],18.4 µM (active)
same,AC50,[6],15.5 µM (active)
same,AC50,[7],14.5 µM (active)
same,outcome,[10],inactive
COS(C)(=O)=O,outcome,[1],inactive
CCn1nc(C)c2c1C(=O)NCC(c1ccc(O)cc1)=N2,AC50,[1],15.8 µM (active)
NNC(=O)c1ccncc1,outcome,[1],inactive
CCCC(CCC)C(=O)O,AC50,[3],82.6 µM (active)
same,AC50,[6],77.4 µM (active)
same,AC50,[7],91.1 µM (active)
same,AC50,[8],69.6 µM (active)
O=C(NO)C1(NS(=O)(=O)c2ccc(Oc3ccc(F)cc3)cc2)CCOCC1,outcome,[1],inactive
CCc1ccc(O)c(C(C)(C)C)c1,outcome,[1],inactive
C=CCc1cc(S(=O)(=O)c2ccc(O)c(CC=C)c2)ccc1O,outcome,[1],inactive
same,AC50,[5],1.68 µM (active)
Cn1cc[nH]c1=S,outcome,[9],inactive
same,outcome,[2],inactive
same,AC50,[3],5.5 µM (active)
same,AC50,[6],6.43 µM (active)
same,AC50,[7],5.75 µM (active)
same,AC50,[8],7.98 µM (active)
same,outcome,[1],inactive
